What all share (test): PBM; 200 nM protein, PBS
Common to all, as to conditions: dsDNA, one strand shown

The target in assay [1] is HESX1 (Homo sapiens, UniProt Q9UBX0 95-180, R165K).
Assay [2] addresses SHOX (Homo sapiens, UniProt O15266 103-189).
Assay [3] addresses HESX1 (Homo sapiens, UniProt Q9UBX0 95-180).
Assay [4] concerns the target MSX2 (Homo sapiens, UniProt P35548 130-214, R199I).
Assay [5] addresses ALX1 (Homo sapiens, UniProt Q15699 118-204, L144V).
Assay [6] has as its target SHOX (Homo sapiens, UniProt O15266 103-189, R173C).
The target in assay [7] is ALX1 (Homo sapiens, UniProt Q15699 118-204, L144R).
Sequence of ALX1 (Homo sapiens, UniProt Q15699 118-204, L144R) (Q15699 118-204 L144R): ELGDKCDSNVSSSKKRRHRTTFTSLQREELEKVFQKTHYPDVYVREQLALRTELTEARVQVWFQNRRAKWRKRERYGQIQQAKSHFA
Assay [8] has as its target HESX1 (Homo sapiens, UniProt Q9UBX0 95-180, R109Q).
Assay [9] addresses PROP1 (Homo sapiens, UniProt O75360 56-141, R99H).
Assay [10] addresses HESX1 (Homo sapiens, UniProt Q9UBX0 95-180, P111T).
Assay [11] addresses MSX2 (Homo sapiens, UniProt P35548 130-214, F161Y).
The target of assay [12] is HESX1 (Homo sapiens, UniProt Q9UBX0 95-180, F115L).
Sequence of HESX1 (Homo sapiens, UniProt Q9UBX0 95-180, F115L) (Q9UBX0 95-180 F115L): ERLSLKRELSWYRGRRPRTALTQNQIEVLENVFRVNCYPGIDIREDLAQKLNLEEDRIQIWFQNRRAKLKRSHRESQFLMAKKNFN
Assay [13] has as its target ALX1 (Homo sapiens, UniProt Q15699 118-204).
For assay [14], the target named is ALX4 (Homo sapiens, UniProt Q9H161 200-286).
Sequence of ALX4 (Homo sapiens, UniProt Q9H161 200-286) (Q9H161 200-286): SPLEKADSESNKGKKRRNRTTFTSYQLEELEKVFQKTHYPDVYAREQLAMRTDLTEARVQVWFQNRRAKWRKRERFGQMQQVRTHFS
The target in assay [15] is ALX4 (Homo sapiens, UniProt Q9H161 200-286, Q225E).
Sequence of ALX4 (Homo sapiens, UniProt Q9H161 200-286, Q225E) (Q9H161 200-286 Q225E): as the sequence (Q9H161 200-286) above, with Q26E counted along it
The target of assay [16] is PROP1 (Homo sapiens, UniProt O75360 56-141).
Sequence of PROP1 (Homo sapiens, UniProt O75360 56-141) (O75360 56-141): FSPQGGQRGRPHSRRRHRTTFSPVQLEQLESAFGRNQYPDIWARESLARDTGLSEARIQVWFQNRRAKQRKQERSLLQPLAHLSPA
Another assay concerns the target ALX3 (Homo sapiens, UniProt O95076 139-225, L168Q).
In assay [17] the target is PROP1 (Homo sapiens, UniProt O75360 56-141, F88S).
Sequence of PROP1 (Homo sapiens, UniProt O75360 56-141, F88S) (O75360 56-141 F88S): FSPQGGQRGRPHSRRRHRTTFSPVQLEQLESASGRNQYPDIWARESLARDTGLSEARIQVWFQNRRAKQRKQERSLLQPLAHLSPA
Assay [18] addresses PRRX1 (Homo sapiens, UniProt P54821 80-166, F113S).
Assay [19] addresses PRRX1 (Homo sapiens, UniProt P54821 80-166).

Sequence of MSX2 (Homo sapiens, UniProt P35548 130-214, R199I) (P35548 130-214 R199I): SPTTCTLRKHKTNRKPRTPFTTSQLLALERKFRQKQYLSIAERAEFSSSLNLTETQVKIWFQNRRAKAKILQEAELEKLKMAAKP
Sequence of ALX1 (Homo sapiens, UniProt Q15699 118-204) (Q15699 118-204): as the sequence (Q15699 118-204 L144R) above, with R27L counted along it
Sequence of HESX1 (Homo sapiens, UniProt Q9UBX0 95-180, P111T) (Q9UBX0 95-180 P111T): as the sequence (Q9UBX0 95-180 F115L) above, with P17T, L21F counted along it
Sequence of SHOX (Homo sapiens, UniProt O15266 103-189, R173C) (O15266 103-189 R173C): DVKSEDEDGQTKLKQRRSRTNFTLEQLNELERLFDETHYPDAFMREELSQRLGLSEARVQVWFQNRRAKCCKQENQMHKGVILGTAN
Sequence of MSX2 (Homo sapiens, UniProt P35548 130-214, F161Y) (P35548 130-214 F161Y): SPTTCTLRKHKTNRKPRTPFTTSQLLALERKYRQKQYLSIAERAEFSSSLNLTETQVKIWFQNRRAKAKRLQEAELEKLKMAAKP
Sequence of ALX3 (O95076 139-225 L168Q): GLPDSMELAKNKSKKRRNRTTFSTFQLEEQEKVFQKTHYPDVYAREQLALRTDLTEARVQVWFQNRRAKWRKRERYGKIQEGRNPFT
Sequence of SHOX (Homo sapiens, UniProt O15266 103-189) (O15266 103-189): as the sequence (O15266 103-189 R173C) above, with C71R counted along it
Sequence of HESX1 (Homo sapiens, UniProt Q9UBX0 95-180) (Q9UBX0 95-180): as the sequence (Q9UBX0 95-180 F115L) above, with L21F counted along it
Sequence of HESX1 (Homo sapiens, UniProt Q9UBX0 95-180, R165K) (Q9UBX0 95-180 R165K): as the sequence (Q9UBX0 95-180 F115L) above, with L21F, R71K counted along it
Sequence of HESX1 (Homo sapiens, UniProt Q9UBX0 95-180, R109Q) (Q9UBX0 95-180 R109Q): as the sequence (Q9UBX0 95-180 F115L) above, with R15Q, L21F counted along it
Sequence of PROP1 (Homo sapiens, UniProt O75360 56-141, R99H) (O75360 56-141 R99H): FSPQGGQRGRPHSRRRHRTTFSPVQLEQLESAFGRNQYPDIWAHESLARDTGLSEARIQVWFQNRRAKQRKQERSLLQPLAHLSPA
Sequence of ALX1 (Homo sapiens, UniProt Q15699 118-204, L144V) (Q15699 118-204 L144V): as the sequence (Q15699 118-204 L144R) above, with R27V counted along it
Sequence of PRRX1 (Homo sapiens, UniProt P54821 80-166, F113S) (P54821 80-166 F113S): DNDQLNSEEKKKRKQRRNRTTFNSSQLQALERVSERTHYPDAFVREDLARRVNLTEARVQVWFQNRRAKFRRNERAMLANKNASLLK
Sequence of PRRX1 (Homo sapiens, UniProt P54821 80-166) (P54821 80-166): as the sequence (P54821 80-166 F113S) above, with S34F counted along it

In the case of CAATTACG, the binding signal in the assay with HESX1 [1] was 12 upbm affinity estimate (log intensity, higher = more binding, comparable within an allelic series); in the assay with SHOX [2], 11.8 upbm affinity estimate (log intensity, higher = more binding, comparable within an allelic series); with HESX1 [3] it was 12.1 upbm affinity estimate (log intensity, higher = more binding, comparable within an allelic series); with MSX2 [4] it was 12.5 upbm affinity estimate (log intensity, higher = more binding, comparable within an allelic series); with ALX1 [5], 11.2 upbm affinity estimate (log intensity, higher = more binding, comparable within an allelic series); in the assay with SHOX [6], 9.27 upbm affinity estimate (log intensity, higher = more binding, comparable within an allelic series). Moreover, the binding signal was 10.9 upbm affinity estimate (log intensity, higher = more binding, comparable within an allelic series) with ALX1 [7]; 8.68 upbm affinity estimate (log intensity, higher = more binding, comparable within an allelic series) in the assay with HESX1 [8]; 11 upbm affinity estimate (log intensity, higher = more binding, comparable within an allelic series) in the assay with PROP1 [9]; 10.6 upbm affinity estimate (log intensity, higher = more binding, comparable within an allelic series) in the assay with HESX1 [10]; 13.4 upbm affinity estimate (log intensity, higher = more binding, comparable within an allelic series) with MSX2 [11]; 7.47 upbm affinity estimate (log intensity, higher = more binding, comparable within an allelic series) in the assay with HESX1 [12]. Further, the binding signal in the assay with ALX1 [13] was 12.1 upbm affinity estimate (log intensity, higher = more binding, comparable within an allelic series).

As to AATTAAGG, the binding signal with HESX1 [1] is 11.4 upbm affinity estimate (log intensity, higher = more binding, comparable within an allelic series); in the assay with SHOX [2] it was 11.7 upbm affinity estimate (log intensity, higher = more binding, comparable within an allelic series); in the assay with ALX4 [14], 13.6 upbm affinity estimate (log intensity, higher = more binding, comparable within an allelic series); with ALX4 [15], 12.8 upbm affinity estimate (log intensity, higher = more binding, comparable within an allelic series); with HESX1 [3], 11.4 upbm affinity estimate (log intensity, higher = more binding, comparable within an allelic series); with SHOX [6], 9.49 upbm affinity estimate (log intensity, higher = more binding, comparable within an allelic series). Besides, the binding signal was 11 upbm affinity estimate (log intensity, higher = more binding, comparable within an allelic series) in the assay with PROP1 [16]; 8.76 upbm affinity estimate (log intensity, higher = more binding, comparable within an allelic series) with HESX1 [8]; 10.8 upbm affinity estimate (log intensity, higher = more binding, comparable within an allelic series) with PROP1 [9]; 10.4 upbm affinity estimate (log intensity, higher = more binding, comparable within an allelic series) with ALX3; 10.3 upbm affinity estimate (log intensity, higher = more binding, comparable within an allelic series) with HESX1 [10]; 7.57 upbm affinity estimate (log intensity, higher = more binding, comparable within an allelic series) with PROP1 [17]. The binding signal with HESX1 [12] is 7.55 upbm affinity estimate (log intensity, higher = more binding, comparable within an allelic series).

For AATTAACT, the binding signal with HESX1 [1] is 12.1 upbm affinity estimate (log intensity, higher = more binding, comparable within an allelic series); with SHOX [2], 11.8 upbm affinity estimate (log intensity, higher = more binding, comparable within an allelic series); in the assay with ALX4 [14] it was 13.9 upbm affinity estimate (log intensity, higher = more binding, comparable within an allelic series); with PRRX1 [18], 11.2 upbm affinity estimate (log intensity, higher = more binding, comparable within an allelic series); in the assay with ALX4 [15], 13.4 upbm affinity estimate (log intensity, higher = more binding, comparable within an allelic series); with HESX1 [3], 12.2 upbm affinity estimate (log intensity, higher = more binding, comparable within an allelic series). Also, the binding signal was 12.4 upbm affinity estimate (log intensity, higher = more binding, comparable within an allelic series) with MSX2 [4]; 11.7 upbm affinity estimate (log intensity, higher = more binding, comparable within an allelic series) with ALX1 [5]; 9.37 upbm affinity estimate (log intensity, higher = more binding, comparable within an allelic series) with SHOX [6]; 11.4 upbm affinity estimate (log intensity, higher = more binding, comparable within an allelic series) in the assay with ALX1 [7]; 11.5 upbm affinity estimate (log intensity, higher = more binding, comparable within an allelic series) with PROP1 [16]; 9.2 upbm affinity estimate (log intensity, higher = more binding, comparable within an allelic series) with HESX1 [8]. Further, the binding signal is 11.4 upbm affinity estimate (log intensity, higher = more binding, comparable within an allelic series) with PROP1 [9]; 10.7 upbm affinity estimate (log intensity, higher = more binding, comparable within an allelic series) in the assay with ALX3; 10.7 upbm affinity estimate (log intensity, higher = more binding, comparable within an allelic series) with HESX1 [10]; 7.8 upbm affinity estimate (log intensity, higher = more binding, comparable within an allelic series) with PROP1 [17]; 13.1 upbm affinity estimate (log intensity, higher = more binding, comparable within an allelic series) with MSX2 [11]; 7.81 upbm affinity estimate (log intensity, higher = more binding, comparable within an allelic series) with HESX1 [12]. In addition, the binding signal in the assay with ALX1 [13] was 12.3 upbm affinity estimate (log intensity, higher = more binding, comparable within an allelic series); in the assay with PRRX1 [19] it was 13.3 upbm affinity estimate (log intensity, higher = more binding, comparable within an allelic series).

As for GAAGGCGC, the binding signal with HESX1 [1] was 6.55 upbm affinity estimate (log intensity, higher = more binding, comparable within an allelic series); in the assay with SHOX [2] it was 7.24 upbm affinity estimate (log intensity, higher = more binding, comparable within an allelic series); with HESX1 [3] it was 6.36 upbm affinity estimate (log intensity, higher = more binding, comparable within an allelic series); with SHOX [6], 7.21 upbm affinity estimate (log intensity, higher = more binding, comparable within an allelic series); in the assay with HESX1 [8], 6.47 upbm affinity estimate (log intensity, higher = more binding, comparable within an allelic series); in the assay with HESX1 [10], 6.47 upbm affinity estimate (log intensity, higher = more binding, comparable within an allelic series). In the assay with HESX1 [12], the binding signal is 6.58 upbm affinity estimate (log intensity, higher = more binding, comparable within an allelic series).

As for AATTAGCC, the binding signal is 11.4 upbm affinity estimate (log intensity, higher = more binding, comparable within an allelic series) with HESX1 [1]; 11.9 upbm affinity estimate (log intensity, higher = more binding, comparable within an allelic series) in the assay with SHOX [2]; 13.8 upbm affinity estimate (log intensity, higher = more binding, comparable within an allelic series) with ALX4 [14]; 10.7 upbm affinity estimate (log intensity, higher = more binding, comparable within an allelic series) in the assay with PRRX1 [18]; 12.6 upbm affinity estimate (log intensity, higher = more binding, comparable within an allelic series) with ALX4 [15]; 11.5 upbm affinity estimate (log intensity, higher = more binding, comparable within an allelic series) in the assay with HESX1 [3]. Further, the binding signal was 12.1 upbm affinity estimate (log intensity, higher = more binding, comparable within an allelic series) with MSX2 [4]; 11.2 upbm affinity estimate (log intensity, higher = more binding, comparable within an allelic series) with ALX1 [5]; 9.22 upbm affinity estimate (log intensity, higher = more binding, comparable within an allelic series) in the assay with SHOX [6]; 10.8 upbm affinity estimate (log intensity, higher = more binding, comparable within an allelic series) in the assay with ALX1 [7]; 8.71 upbm affinity estimate (log intensity, higher = more binding, comparable within an allelic series) with HESX1 [8]; 10.8 upbm affinity estimate (log intensity, higher = more binding, comparable within an allelic series) with PROP1 [9]. For the same sequence, the binding signal with ALX3 was 10.1 upbm affinity estimate (log intensity, higher = more binding, comparable within an allelic series); in the assay with HESX1 [10] it was 10.2 upbm affinity estimate (log intensity, higher = more binding, comparable within an allelic series); in the assay with MSX2 [11], 12.9 upbm affinity estimate (log intensity, higher = more binding, comparable within an allelic series); in the assay with HESX1 [12] it was 7.46 upbm affinity estimate (log intensity, higher = more binding, comparable within an allelic series); in the assay with ALX1 [13], 12.4 upbm affinity estimate (log intensity, higher = more binding, comparable within an allelic series); in the assay with PRRX1 [19], 13.2 upbm affinity estimate (log intensity, higher = more binding, comparable within an allelic series).

For the origin of these results see paper PMC11006913.
